The antibiotic and cytotoxicity screens of Wong et al. (2023)
Hit rate of the full screen: of about 39,000 compounds, about 3,300 (8.5%) were called active. For the sample, actives were picked, then their nearest neighbours and some compounds at random.

Each compound was assayed on HepG2 (assay: cytotoxicity call (relative viability < 0.9)). Conditions: 10 µM.

**Q.** With `Cc1ccc(S(=O)(=O)Nc2cccc3c2O[C@H](CN(C)S(=O)(=O)c2cccs2)[C@@H](C)CN([C@@H](C)CO)C3=O)cc1` as the compound, how does the cytotoxicity call read?
**A.** The cytotoxicity call was “inactive”.

**Q.** For `CN1CCN(C(=O)C[C@H]2C=C[C@@H](NC(=O)Cc3ccccn3)[C@@H](CO)O2)CC1`, which cytotoxicity call is on record?
**A.** Its cytotoxicity call is “inactive”.

**Q.** Which cytotoxicity call does the source give for `C[C@@H]1CN([C@@H](C)CO)C(=O)Cc2cc(NC(=O)c3ccncc3)ccc2O[C@@H]1CN(C)Cc1ccncc1` here?
**A.** Its cytotoxicity call is “inactive”.

**Q.** How did the cytotoxicity call turn out when `Nc1ccn([C@@H]2O[C@H](CO)[C@@H](O)[C@H]2O)c(=O)n1` was run?
**A.** Its cytotoxicity call is “inactive”.

**Q.** With `COc1ccc([C@@H]([C@H](Cc2ccccc2)OC(C)=O)N2C[C@H]3[C@H]([C@@H](OC(C)=O)c4ccccc4)ON(C)[C@H]3[C@@H]2Cc2ccccc2)cc1` as the compound, how does the cytotoxicity call read?
**A.** The cytotoxicity call was “active”.

**Q.** Which cytotoxicity call does the source give for `COc1cccc(-c2cnc3c(c2)C(=O)N([C@H](C)CO)C[C@H](C)[C@H](CN(C)S(=O)(=O)c2ccccc2)O3)c1` here?
**A.** The cytotoxicity call was “active”.

**Q.** Which cytotoxicity call does the source give for `COc1ccc([C@@H]([C@H](Cc2ccccc2)OC(C)=O)N2C[C@@H](CC(=O)N(C)C)[C@H]3[C@@H]([C@@H]2Cc2ccccc2)N(C)O[C@@H]3c2ccccc2)cc1` here?
**A.** Its cytotoxicity call is “active”.

**Q.** For `C[C@@H]1CN([C@H](C)CO)S(=O)(=O)c2ccc(C#Cc3ccccc3F)cc2O[C@@H]1CN(C)CC1CCOCC1`, which cytotoxicity call is on record?
**A.** The cytotoxicity call was “inactive”.

**Q.** With `C[C@@H]1CN([C@H](C)CO)C(=O)c2cc(NC(=O)Cc3ccccc3)ccc2O[C@@H](C)CCCCO[C@H]1CN(C)Cc1ccccc1` as the compound, how does the cytotoxicity call read?
**A.** Its cytotoxicity call is “inactive”.

**Q.** Which cytotoxicity call does the source give for `O=C(N[C@H](c1ccc(F)cc1)c1ccc2ccccc2n1)C1CCN(Cc2cccc(C(F)(F)F)c2)CC1` here?
**A.** Its cytotoxicity call is “active”.

**Q.** `O=C1CC[C@@H](C(=O)N2CSC[C@H]2C(=O)O)N1` was tested. Which cytotoxicity call did it give?
**A.** The cytotoxicity call was “inactive”.

**Q.** With `Cc1cc(C(=O)Nc2cccc3c2O[C@@H](CN(C)S(=O)(=O)c2ccc(F)cc2)[C@@H](C)CN([C@H](C)CO)C3=O)n(C)n1` as the compound, how does the cytotoxicity call read?
**A.** The cytotoxicity call was “inactive”.

**Q.** How did the cytotoxicity call turn out when `C[C@@H]1CCCCO[C@@H](CN(C)Cc2ccc(Cl)c(Cl)c2)[C@@H](C)CN([C@H](C)CO)C(=O)c2cc(NC(=O)Cc3ccccc3)ccc2O1` was run?
**A.** The cytotoxicity call was “active”.

**Q.** For `C[C@@H]1CCCCO[C@@H](CN(C)C(=O)Nc2ccccc2)[C@@H](C)CN([C@@H](C)CO)C(=O)c2cc(NC(=O)CCC(F)(F)F)ccc2O1`, which cytotoxicity call is on record?
**A.** The cytotoxicity call was “inactive”.

**Q.** With `O=C(C[C@H]1CC[C@@H]2[C@H](COC[C@H](O)CN2S(=O)(=O)c2ccc(Oc3ccccc3)cc2)O1)NCCN1CCCCC1` as the compound, how does the cytotoxicity call read?
**A.** The cytotoxicity call was “inactive”.

**Q.** `CCNC(=O)c1coc(C)n1` was tested. Which cytotoxicity call did it give?
**A.** The cytotoxicity call was “inactive”.

**Q.** Which cytotoxicity call does the source give for `COc1ccc(CCN(C)CCCOc2ccc(S(=O)(=O)c3[nH]c4ccccc4c3C(C)C)cc2)cc1OC` here?
**A.** Its cytotoxicity call is “active”.

**Q.** Which cytotoxicity call does the source give for `C[C@@H]1CN([C@H](C)CO)C(=O)Cc2cc(NC(=O)Cc3ccccc3)ccc2O[C@H]1CN(C)Cc1ccc(-c2ccccc2)cc1` here?
**A.** The cytotoxicity call was “inactive”.

**Q.** `COCC#Cc1cnc2c(c1)C(=O)N([C@@H](C)CO)C[C@@H](C)[C@H](CN(C)S(=O)(=O)c1cccc(OC)c1)O2` was tested. Which cytotoxicity call did it give?
**A.** The cytotoxicity call was “inactive”.

**Q.** With `C[C@H]1CN([C@@H](C)CO)C(=O)c2cccc(NC(=O)c3ccncc3)c2O[C@@H]1CN(C)Cc1ccc(-c2ccccc2)cc1` as the compound, how does the cytotoxicity call read?
**A.** The cytotoxicity call was “inactive”.

**Q.** Which cytotoxicity call does the source give for `O=S1(=O)C[C@H](NCCO)[C@@H](O)C1` here?
**A.** The cytotoxicity call was “inactive”.

**Q.** `C[C@@H]1CN([C@H](C)CO)C(=O)c2cc(C#Cc3ccc(F)cc3)cnc2O[C@@H]1CN(C)CC1CCOCC1` was tested. Which cytotoxicity call did it give?
**A.** Its cytotoxicity call is “inactive”.

**Q.** Which cytotoxicity call does the source give for `CS(=O)(=O)N1CC[C@@H]2OCCN(C(=O)c3cccnc3)[C@@H]2C1` here?
**A.** Its cytotoxicity call is “inactive”.
